Activity calls are given as the source filed them. The calls were made as follows: active = hit-call score of the fitted dose curve at least 0.9, where 1 is the maximum; inactive = score below 0.9.
Key:
[1] = read-out: Macrophage colony-stimulating factor (MCSF), CSF1 (gene 1435); assay: BSK_CASM3C_MCSF: BioMAP Diversity Plus: CASM3C Assay for Macrophage colony-stimulating factor (MCSF) Biomarker Activity (AID 2283044); conditions: primary human coronary artery smooth muscle cells; actives raise or lower the signal;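 also: M-CSF protein amount quantified by ELISA after 24 h exposure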
[2] = read-out: Low-density lipoprotein receptor (LDLR), LDLR (gene 3949); assay: BSK_CASM3C_LDLR: BioMAP Diversity Plus: CASM3C Assay for Low-density lipoprotein receptor (LDLR) Biomarker Activity (AID 2283045); conditions: primary human coronary artery smooth muscle cells; actives raise or lower the signal;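 also: LDLR protein level on the cell surface quantified by ELISA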
[3] = read-out: Monocyte Chemoattractant Protein-1 (MCP1), CCL2 (gene 6347); assay: BSK_CASM3C_MCP1: BioMAP Diversity Plus: CASM3C Assay for Monocyte Chemoattractant Protein-1 (MCP1) Biomarker Activity (AID 2283046); conditions: primary human coronary artery smooth muscle cells; actives raise or lower the signal;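 also: MCP-1 level quantified by ELISA 24 h after dosing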
[4] = BSK_CASM3C_Proliferation: Cell Proliferation Assessment in the BioMAP Diversity Plus: CASM3C Assay (AID 2283047); conditions: primary human coronary artery smooth muscle cells;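 also: sulforhodamine B total protein stain as relative cell number at 560 nm; sub-confluent cells exposed 48 h before staining; fitted both ways against DMSO so gain or loss of cell number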
[5] = read-out: Monokine induced gamma interferon (MIG), CXCL9 (gene 4283); assay: BSK_CASM3C_MIG: BioMAP Diversity Plus: CASM3C Assay for Monokine induced gamma interferon (MIG) Biomarker Activity (AID 2283048); conditions: primary human coronary artery smooth muscle cells; actives raise or lower the signal;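 also: MIG protein level measured by ELISA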
[6] = read-out: serum amyloid A (SAA), SAA1 (gene 6288); assay: BSK_CASM3C_SAA: BioMAP Diversity Plus: CASM3C Assay for serum amyloid A (SAA) Biomarker Activity (AID 2283049); conditions: primary human coronary artery smooth muscle cells; actives raise or lower the signal;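 also: SAA protein level quantified by ELISA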
[7] = BSK_CASM3C_SRB: Viability Assessment in the BioMAP Diversity Plus: CASM3C Assay (AID 2283050); conditions: primary human coronary artery smooth muscle cells
[8] = read-out: Thrombomodulin, THBD (gene 7056); assay: BSK_CASM3C_Thrombomodulin: BioMAP Diversity Plus: CASM3C Assay for Thrombomodulin Biomarker Activity (AID 2283051); conditions: primary human coronary artery smooth muscle cells; actives raise or lower the signal;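 also: thrombomodulin protein level measured by ELISA 24 h after dosing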
[9] = read-out: Tissue Factor, F3 (gene 2152); assay: BSK_CASM3C_TissueFactor: BioMAP Diversity Plus: CASM3C Assay for Tissue Factor Biomarker Activity (AID 2283052); conditions: primary human coronary artery smooth muscle cells; actives raise or lower the signal;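 also: cell surface tissue factor protein level read by ELISA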
[10] = read-out: Interferon-gamma inducible Protein 10 (IP10), CXCL10 (gene 3627); assay: BSK_hDFCGF_IP10: BioMAP Diversity Plus: hDFCGF Assay for Interferon-gamma inducible Protein 10 (IP10) Biomarker Activity (AID 2283053); conditions: primary human foreskin fibroblasts; actives raise or lower the signal
How it was run: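 IP-10 levels, quantified by ELISA, are taken from human foreskin fibroblast cultures 24 h after chemical treatment, with DMSO serving as negative control and baseline for bidirectional analysis.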

[11] = read-out: Urokinase-type plasminogen activator receptor (uPAR), PLAUR (gene 5329); assay: BSK_CASM3C_uPAR: BioMAP Diversity Plus: CASM3C Assay for Urokinase-type plasminogen activator receptor (uPAR) Biomarker Activity (AID 2283054); conditions: primary human coronary artery smooth muscle cells; actives raise or lower the signal;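 also: cell-surface uPAR protein level quantified by ELISA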
[12] = read-out: Vascular cell adhesion molecule 1 (VCAM1), VCAM1 (gene 7412); assay: BSK_CASM3C_VCAM1: BioMAP Diversity Plus: CASM3C Assay for Vascular cell adhesion molecule 1 (VCAM1) Biomarker Activity (AID 2283055); conditions: primary human coronary artery smooth muscle cells; actives raise or lower the signal;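 also: VCAM-1 protein level quantified by ELISA on the cells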
[13] = read-out: Collagen III, COL3A1 (gene 1281); assay: BSK_hDFCGF_CollagenIII: BioMAP Diversity Plus: hDFCGF Assay for Collagen III Biomarker Activity (AID 2283056); conditions: primary human foreskin fibroblasts; actives raise or lower the signal
How it was run: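 Human foreskin primary fibroblasts were exposed to test chemicals for 24 h, after which collagen III was quantified by ELISA. Activity was fitted bidirectionally against DMSO as negative control and baseline.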

[14] = read-out: Epidermal growth factor receptor (EGFR), EGFR (gene 1956); assay: BSK_hDFCGF_EGFR: BioMAP Diversity Plus: hDFCGF Assay for Epidermal growth factor receptor (EGFR) Biomarker Activity (AID 2283057); conditions: primary human foreskin fibroblasts; actives raise or lower the signal
How it was run: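 Measured by ELISA: EGFR levels on primary human foreskin fibroblasts 24 h after chemical treatment, analysed relative to DMSO with bidirectional fitting.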

[15] = read-out: Interleukin-8 (IL8), CXCL8 (gene 3576); assay: BSK_hDFCGF_IL8: BioMAP Diversity Plus: hDFCGF Assay for Interleukin-8 (IL8) Biomarker Activity (AID 2283058); conditions: primary human foreskin fibroblasts; actives raise or lower the signal
How it was run: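 hDFCGF human dermal fibroblasts; 24 h chemical exposure; IL-8 by ELISA; bidirectional curve fit vs DMSO baseline; gain or loss of signal scored.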

[16] = BSK_hDFCGF_Proliferation: Cell Proliferation Assessment in the BioMAP Diversity Plus: hDFCGF Assay (AID 2283059); conditions: primary human foreskin fibroblasts;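 also: curves fitted for both rise and fall of signal versus DMSO baseline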
How it was run: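 Primary human foreskin fibroblasts, sub-confluent; […]; 10% TCA fix, 0.1% SRB stain, A560 total protein. Gain/loss fitted bidirectionally vs DMSO control.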

[17] = read-out: Macrophage colony-stimulating factor (MCSF), CSF1 (gene 1435); assay: BSK_hDFCGF_MCSF: BioMAP Diversity Plus: hDFCGF Assay for Macrophage colony-stimulating factor (MCSF) Biomarker Activity (AID 2283060); conditions: primary human foreskin fibroblasts; actives raise or lower the signal
How it was run: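 Human foreskin primary fibroblasts were treated with test chemical for 24 h, and M-CSF was then measured by ELISA. Data were fitted bidirectionally against DMSO as the negative control and activity baseline.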

[18] = read-out: TIMP metallopeptidase inhibitor 1 (TIMP1), TIMP1 (gene 7076); assay: BSK_hDFCGF_TIMP1: BioMAP Diversity Plus: hDFCGF Assay for TIMP metallopeptidase inhibitor 1 (TIMP1) Biomarker Activity (AID 2283062); conditions: primary human foreskin fibroblasts; actives raise or lower the signal
How it was run: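 Primary human foreskin fibroblasts in the hDFCGF system were dosed with compound for 24 h, then TIMP-1 was measured by ELISA. Activity was fitted bidirectionally relative to DMSO control; parallel SRB staining assessed cytotoxicity.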

[19] = read-out: Monokine induced gamma interferon (MIG), CXCL9 (gene 4283); assay: BSK_hDFCGF_MIG: BioMAP Diversity Plus: hDFCGF Assay for Monokine induced gamma interferon (MIG) Biomarker Activity (AID 2283063); conditions: primary human foreskin fibroblasts; actives raise or lower the signal
How it was run: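 ELISA read-out of MIG from primary human dermal fibroblasts 24 h post-dosing. Gain or loss of signal fitted bidirectionally, DMSO as baseline.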

[20] = read-out: Matrix Metallopeptidase 1 (MMP1), MMP1 (gene 4312); assay: BSK_hDFCGF_MMP1: BioMAP Diversity Plus: hDFCGF Assay for Matrix Metallopeptidase 1 (MMP1) Biomarker Activity (AID 2283064); conditions: primary human foreskin fibroblasts; actives raise or lower the signal
How it was run: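 hDFCGF primary fibroblasts (human foreskin); chemical added; 24 h; MMP1 by ELISA; bidirectional fit vs DMSO.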

[21] = read-out: Vascular cell adhesion molecule 1 (VCAM1), VCAM1 (gene 7412); assay: BSK_hDFCGF_VCAM1: BioMAP Diversity Plus: hDFCGF Assay for Vascular cell adhesion molecule 1 (VCAM1) Biomarker Activity (AID 2283065); conditions: primary human foreskin fibroblasts; actives raise or lower the signal
How it was run: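 Primary human foreskin fibroblasts (hDFCGF system) were dosed with chemical and VCAM-1 was measured by ELISA 24 h later. Bidirectional curve fitting used DMSO as negative control and activity baseline.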

[22] = read-out: Plasminogen activator inhibitor-1 (PAI1), SERPINE1 (gene 5054); assay: BSK_hDFCGF_PAI1: BioMAP Diversity Plus: hDFCGF Assay for Plasminogen activator inhibitor-1 (PAI1) Biomarker Activity (AID 2283066); conditions: primary human foreskin fibroblasts; actives raise or lower the signal
How it was run: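 PAI-1 levels, determined by ELISA, served as the endpoint in human foreskin fibroblast cultures exposed to compound for 24 h, with DMSO as baseline.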

[23] = read-out: Intercellular Adhesion Molecule 1 (ICAM1), ICAM1 (gene 3383); assay: BSK_KF3CT_ICAM1: BioMAP Diversity Plus: KF3CT Assay for Intercellular Adhesion Molecule 1 (ICAM1) Biomarker Activity (AID 2283067); conditions: primary human keratinocytes with fibroblasts; actives raise or lower the signal
How it was run: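 Human keratinocyte plus foreskin fibroblast primary co-culture was exposed to chemical for 24 h. ICAM-1 was then quantified by ELISA, and the data were fit bidirectionally against DMSO as the negative control and baseline.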

[24] = read-out: Interferon-gamma inducible Protein 10 (IP10), CXCL10 (gene 3627); assay: BSK_KF3CT_IP10: BioMAP Diversity Plus: KF3CT Assay for Interferon-gamma inducible Protein 10 (IP10) Biomarker Activity (AID 2283068); conditions: primary human keratinocytes with fibroblasts; actives raise or lower the signal
How it was run: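 In a primary skin co-culture of keratinocytes and fibroblasts, IP-10 is quantified by ELISA at 24 h after dosing. SRB staining of parallel wells monitors overt toxicity. Curves are fitted both directions against DMSO.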

[25] = BSK_KF3CT_SRB: Viability Assessment in the BioMAP Diversity Plus: KF3CT Assay (AID 2283069); conditions: primary human keratinocytes with fibroblasts;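 also: total protein by sulforhodamine B staining as a cytotoxicity measure; read 24 h after compound addition; fitted for both signal gain and loss against DMSO baseline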
How it was run: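 Keratinocytes co-cultured with foreskin fibroblasts (human primary); chemical added, 24 h; fix 10% TCA, stain 0.1% SRB, A560. Bidirectional fit vs DMSO.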

[26] = read-out: Interleukin-1 alpha (IL1a), IL1A (gene 3552); assay: BSK_KF3CT_IL1a: BioMAP Diversity Plus: KF3CT Assay for Interleukin-1 alpha (IL1a) Biomarker Activity (AID 2283070); conditions: primary human keratinocytes with fibroblasts; actives raise or lower the signal
How it was run: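 Chemicals were dosed onto co-cultured human keratinocytes and foreskin fibroblasts, IL-1a was quantified by ELISA at 24 h, and activity was fitted in both directions relative to DMSO controls.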

[27] = read-out: TIMP metallopeptidase inhibitor 2 (TIMP2), TIMP2 (gene 7077); assay: BSK_KF3CT_TIMP2: BioMAP Diversity Plus: KF3CT Assay for TIMP metallopeptidase inhibitor 2 (TIMP2) Biomarker Activity (AID 2283071); conditions: primary human keratinocytes with fibroblasts; actives raise or lower the signal
How it was run: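 Keratinocyte–fibroblast co-culture, 24 h exposure; TIMP-2 ELISA, DMSO-normalised bidirectional fit. Parallel SRB (0.1%, TCA-fixed, 560 nm) total-protein staining gauges cytotoxicity.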

[28] = read-out: C-C motif chemokine 2 (Homo sapiens) (UniProt P13500); assay: BSK_KF3CT_MCP1: BioMAP Diversity Plus: KF3CT Assay for Monocyte Chemoattractant Protein 1 (MCP1/CCL2) Biomarker Activity (AID 2283073); conditions: primary human keratinocytes with fibroblasts; actives raise or lower the signal
How it was run: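 Human keratinocyte plus foreskin fibroblast primary co-culture exposed to chemical for 24 h. MCP-1 levels measured by ELISA. Bidirectional curve fitting relative to DMSO negative control as baseline.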

[29] = read-out: urokinase plasminogen activator (uPA), PLAU (gene 5328); assay: BSK_KF3CT_uPA: BioMAP Diversity Plus: KF3CT Assay for urokinase plasminogen activator (uPA) Biomarker Activity (AID 2283075); conditions: primary human keratinocytes with fibroblasts; actives raise or lower the signal
How it was run: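 ELISA readout of uPA, analyzed for signal gain or loss relative to DMSO, from a human primary keratinocyte–foreskin fibroblast co-culture measured 24 h after chemical treatment.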

Measured: outcome

CCCC[N+](CCCC)(CCCC)CCCC
inactive: all assays above

— PubChem BioAssay (EPA / NIEHS)
